About 550 (29%) of roughly 1,900 compounds were called active. No stated cut-off is given here; in the data, active means inhibition above about 40%; inactive means the rest. A selection follows.

26S proteasome non-ATPase regulatory subunit 14 (Homo sapiens), sequence (O00487 whole entry, looked up): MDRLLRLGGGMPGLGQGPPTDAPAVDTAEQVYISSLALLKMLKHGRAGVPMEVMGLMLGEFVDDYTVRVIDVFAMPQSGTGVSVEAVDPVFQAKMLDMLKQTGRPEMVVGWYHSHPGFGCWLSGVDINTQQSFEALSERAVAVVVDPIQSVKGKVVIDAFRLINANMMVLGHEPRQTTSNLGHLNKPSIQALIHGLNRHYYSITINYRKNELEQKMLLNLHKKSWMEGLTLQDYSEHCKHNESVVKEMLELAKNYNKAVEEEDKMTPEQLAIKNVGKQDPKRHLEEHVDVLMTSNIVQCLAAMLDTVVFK

This experiment has as its target 26S proteasome non-ATPase regulatory subunit 14 (Homo sapiens) (UniProt O00487). Kind of experiment: Rpn11 (PSMD14) deubiquitinase inhibitors, confirmation, biochemical, fluorescence polarization, single concentration (AID 602318). The note with it: purified human 26S proteasome, Ub4-pepOG fluorescence polarization; at 20 µM; hits give high values; proteasome pretreated with epoxomicin.
A word on the inhibition: it is the drop in the measured response relative to a control, in per cent. Regarding `Cc1cc(/C=C2/SC(=O)N(CC(=O)N3CCCC3)C2=O)ccc1N1CCOCC1`, the inhibition was 33.9% (inactive).
Turning to `Cc1ccc(Nc2ccccc2N)cc1`, the inhibition is 32.8% (inactive).
In the case of `Cc1ccc(NC(=O)CN2CCc3ccccc3C2)cc1` it was -8.38% (inactive).
On to `CC(C)(C)NC(=O)CSC(=Nc1ccccc1F)NC#N`, for which the inhibition was 16.3% (inactive).
On to `O=C(COc1cccc(F)c1)Oc1ccc(C(=O)c2ccccc2)cc1`, for which the inhibition is -1.38% (inactive).
As for `CCCS(=O)(=O)N1CCCC(C(=O)NCc2ccco2)C1` (centres undefined), the figure is -10.1% (inactive); as for `COc1cccc(-c2nn(-c3ccccc3)cc2/C=C(\C#N)C(=O)NCCCn2ccnc2)c1`, 53.8% (active); as for `Cc1c(NC(=O)CSc2cccc3cccnc23)c(=O)n(-c2ccccc2)n1C`, 21.1% (inactive).
`O=C(CSc1cccc2cccnc12)N/N=C/c1cccnc1`: the inhibition is 32.7% (inactive).
As for `COc1cccc(/C=C(/CC(=O)Nc2ccc(N3CCOCC3)cc2)c2nc3ccccc3s2)c1`, the figure is 57.2% (active); as for `Cc1ccc2cc(C#N)c(NCCNC(=S)NCCCN3CCOCC3)nc2c1`, 1.22% (inactive); as for `Cc1c(N=Nc2ccc(N(C)C)cc2)c(=O)n(-c2ccccc2)n1C`, 47.2% (active).
Turning to `CCNCc1cc2cc(C)ccc2[nH]c1=O`, the inhibition was 18.7% (inactive).
In the case of `CCN(CC)C(=O)CSc1nc2ccccc2n1CC(=O)N1CCN(c2ccccc2OC)CC1`, the inhibition is -7.43% (inactive).
In the case of `CCOc1ccc(-n2c(O)c(/C=N/c3ccnn3Cc3ccncc3)c3ccccc3c2=O)cc1`, the inhibition was 98.3% (active).
For the molecule `CCc1ccc(NC(=O)CS(=O)CC(=O)NCCCc2ccccc2)cc1` (centres undefined), the inhibition is 20.8% (inactive).
As for `COC1=C/C(=C/c2c(N)n3nc(CC(=O)N4CCOCC4)sc3nc2=O)C=CC1=O`, the inhibition was 31.8% (inactive).
As to `COc1cc(/C=C2/SC(=S)N(Cc3ccccc3)C2=O)cc(OC)c1O`, the inhibition was 49.8% (active).
In the case of `O=C1NC(=O)C2C1C(c1ccc([N+](=O)[O-])cc1)=NN2Cc1ccccc1` (centres undefined) it was 29.9% (inactive).
For the molecule `COc1ccc(CNC(=O)c2nnn(CC(=O)Nc3cc(C)cc(C)c3)c2N)cc1`, the inhibition is 52.8% (active).
As for `CC(C)CC1C(=O)N(Cc2cn(Cc3ccco3)nn2)CCS(=O)(=O)N1Cc1ccc(-c2ccc(Cl)c(Cl)c2)cc1` (centres undefined), the figure is 17.1% (inactive); as for `CCOC(=O)N1CCC(NC(=O)C(NS(=O)(=O)c2ccc3c(c2)CCN3C(=O)CC)C(C)C)CC1` (centres undefined), 4.92% (inactive); as for `Nc1nonc1-n1nnc(C(=O)N/N=C/c2cc(Br)ccc2O)c1CSC1=NCCS1`, 24.8% (inactive).
Regarding `CC(=O)Nc1ccccc1Sc1ccc2c3c(cccc13)C(=O)N(c1ccc(C)cc1)C2=O`, the inhibition was 1.98% (inactive).

For the origin of these results see PubChem BioAssay AID602318 (Sanford-Burnham Center for Chemical Genomics, 2012).
